Assay outcomes from PubChem BioAssay.
ALOX12 inhib: blocks human 12-lipoxygenase activity. hit rate 0.12% among 150,000. Potency, µM (series often up to 57.1 µM), without a hit: top-dose activity change, negative = inhibition, usual class: inhibitors. purified 12-hLO, xylenol orange hydroperoxide absorbance. AID 1452; also: potency is read from the fitted curve at half-maximal effect; nearly all actives have a fitted effect of over 55% in size
Target sequence (P18054 whole entry, looked up): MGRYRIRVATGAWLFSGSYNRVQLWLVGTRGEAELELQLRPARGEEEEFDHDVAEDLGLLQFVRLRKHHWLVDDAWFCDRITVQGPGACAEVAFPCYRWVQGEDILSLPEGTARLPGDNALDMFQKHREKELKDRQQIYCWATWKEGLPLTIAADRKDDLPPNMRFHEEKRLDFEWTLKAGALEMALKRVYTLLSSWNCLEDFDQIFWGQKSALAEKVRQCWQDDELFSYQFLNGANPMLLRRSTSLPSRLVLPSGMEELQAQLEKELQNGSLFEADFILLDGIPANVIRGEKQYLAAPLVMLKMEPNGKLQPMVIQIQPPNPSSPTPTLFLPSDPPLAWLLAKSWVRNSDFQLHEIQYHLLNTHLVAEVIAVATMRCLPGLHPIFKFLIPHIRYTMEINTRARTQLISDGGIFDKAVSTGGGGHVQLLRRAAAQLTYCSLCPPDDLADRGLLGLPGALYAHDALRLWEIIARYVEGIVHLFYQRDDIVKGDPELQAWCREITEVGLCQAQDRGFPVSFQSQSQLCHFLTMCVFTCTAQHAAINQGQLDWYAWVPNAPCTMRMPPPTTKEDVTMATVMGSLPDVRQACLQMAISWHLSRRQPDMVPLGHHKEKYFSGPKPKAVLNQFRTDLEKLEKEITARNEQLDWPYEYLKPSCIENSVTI
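Hydroperoxide formation by human 12-lipoxygenase from 40 uM arachidonic acid was followed colorimetrically via ferric-xylenol orange complex, using the 573/405 nm absorbance ratio. Enzyme concentration was 150 nM, with 30 min reaction at room temperature.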
PNC assembly inh: perinucleolar compartment assembly inhibition; PC3M PTB-GFP, PNC prevalence imaging, 16 h; active compounds read low; activity change (PNC), negative = inhibition, % at 10 µM; hit rate 3.1% among 140,000;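 active = readout at or below -70, meaning at least 70% loss of cells showing the perinucleolar compartment, a nuclear body marking cancer cells; inconclusive = readout between -30 and a set limit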;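 also: plate controls were DMSO wells for no effect and camptothecin positive control wells for full effect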
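Compounds are pinned in duplicate onto adhered PC3M cells stably expressing GFP-tagged PTB and incubated 16 h at 37 C. Cells are then fixed, nuclei stained with Hoechst, and PNC-positive cells counted.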
IMPase cell inh: IMPase inhibition in cells; P97697; CHO-M1 cells, IP1 accumulation, HTRF TR-FRET ratio; inhibition (IP1 accumulation), % at 46.1 µM; 120,000 tested, under 10 active; active = well fitted curve in the direction sought with a large enough effect in the signal ratio, not every such curve was filed as active; inconclusive = small, poorly fitted or top-dose-only effect, or a change in a side signal; inactive = no such curve, though single readings can be large or run the other way; the % refers to the signal ratio;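 also: cells stimulated with carbachol in lithium chloride buffer; plate controls were DMSO basal wells for no effect and reference inhibitor wells for full effect; higher means more IMPase inhibition seen as more IP1 and lower FRET ratio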
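In this qHTS, compounds (final up to 46 uM) act on CHO-M1 cells that are then activated through the M1 receptor with carbachol, in pH 7.4 buffer containing 50 mM LiCl, for 30 min. IP1 accumulation is quantified by the IP-One immunoassay.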
IMPase Li inh: IMPase inhibition in cells with lithium potentiation. CHO-M1 cells, IP1 TR-FRET (IP-One), carbachol + lithium. hit rate 0.35% among 210,000. Potency, µM (doses to about 59.4 µM), inactives show at the highest dose activity, negative = IMPase inhibition, most hits filed as inhibitors. AID 1457;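 also: IP1 builds up when IMPase is blocked and the TR-FRET signal falls; potency is read from the fitted curve at half-maximal effect; plate controls were basal vehicle for no effect and high inhibitor control for full effect; nearly all actives have a fitted effect of over 50% in size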
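Lithium-sensitised IP1 accumulation assay; M1-expressing CHO cells treated 30 min at 37C with compound. Competitive antibody detection by time-resolved FRET followed a 10 min room-temperature lysis step.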
An asterisk follows results filed as active; ? = inconclusive; . = not tested or not shown; [ ] = dose if it differs, or a comment. This excerpt belongs to a sample that is enriched for hits. Unless noted, calls follow the shape of the dose curve; as a rule, active = well fitted curve in the direction sought with a large enough effect; inconclusive = small, poorly fitted or top-dose-only effect, or another doubt; inactive = no such curve, though single readings can be large; an effect the other way counts as inactive or inconclusive. Unless noted, % is scaled to controls: 0 for no effect and ±100 for the full control effect.

SMILES | ALOX12 inhib | PNC assembly inh | IMPase cell inh | IMPase Li inh
O=C(Nc1cc(S(=O)(=O)N2CCOCC2)ccc1O)c1ccc(NS(=O)(=O)c2ccc(Cl)s2)cc1 | -7% | -134* | . | 2%
COc1ccc(OC)c2[nH]c(=O)c(CCNC(=O)c3ccc4c(c3)OCO4)cc12 | . | . | . | -8%
C/C(N)=C(/C#N)C(=O)CSc1nc2ccccc2c(=O)n1-c1ccc(C)cc1 | 3% | -26 | 5 | ?
Cc1ccc(Cn2ccc(NC(=O)c3cc(-c4ccc5c(c4)OCO5)on3)n2)cc1 | -10% | -3 | 1 | 11µM*
O=C(Oc1cncc(Cl)c1)c1ccco1 | -7% | -81* | ? | 0%
CC(=O)c1c(N(C)C)ccnc1C(F)(F)F | 3% | 6 | 2 | 8%[38.3 µM]
COc1ccc(C2=NOC(C(=O)Nc3cccnc3)C2)cc1 (stereo unspecified) | 1% | -102* | 7 | 28%[38.3 µM]
CCOC(=S)NC(=O)c1sc2ccccc2c1Cl | -15% | -109* | -25 | ?
CCOC(=O)CN1C(=O)c2ccccc2C1=O | 4% | ? | -14 | 11%[38.3 µM]
NC(N)=NC(N)=Nc1ccc(S(=O)(=O)O)cc1 | -2%[11.4 µM] | . | . | -3%
CCc1ccc(-c2cc(C(=O)Nn3cnnc3)c3ccccc3n2)cc1 | 1% | -82* | 15 | -7%[38.3 µM]
CCCCCCCCC/C=C/CC1CC(=O)OC1=O (stereo unspecified) | -2% | . | . | 13%
COC(=O)NC(c1ccccc1)c1c[nH]c2ccc(OC)cc12 (stereo unspecified) | . | . | . | 2%
COCCN(C(=O)Cc1cccs1)c1nnc(-c2cccnc2)s1 | -1% | -100* | 6 | 1%[38.3 µM]
CCSc1nc(O)c(C2OC(=O)c3c2ccc(OC)c3OC)c(=O)n1CC (stereo unspecified) | 1% | -122* | 9 | .
O=C(CCc1ccc(S(=O)(=O)NCc2ccccc2)cc1)NCC1CCCO1 (stereo unspecified) | 0% | -106* | . | -9%
Nc1c(C(=O)Nc2ccccc2Br)sc2nc(-c3cccs3)ccc12 | . | . | -5 | .
COC(=O)c1cc(C)sc1NC(=O)CCCC(=O)O | 0% | -119* | 3 | 18%[38.3 µM]
O=C(Nc1ccc2c(c1)OCO2)N1CCN(C(=O)C2CCCO2)CC1 (stereo unspecified) | 6% | -100* | 9 | -1%
Cc1cccc(/C(N)=N/OC(=O)Cc2ccccc2)c1 | . | . | . | 9%
CS[C@]12C(=O)C[C@]3(C)[C@@H](CC[C@@]3(O)C(=O)CO)[C@@H]1CCC1=CC(=O)CC[C@]12C | 1%[11.4 µM] | . | . | 3%
O=S(=O)(NCc1ccco1)c1cccc2cccnc12 | -1% | -100* | -4 | 5%
COc1ccc(C2CC(c3ccccc3)n3nnnc3N2)cc1 (stereo unspecified) | 2% | -111* | -1 | 1%[38.3 µM]
Cc1ccc(Nc2nc(N)nc(CN3CCN(C)CC3)n2)cc1C | 0% | ? | -2 | -5%[38.3 µM]
C/C(=N\Nc1ccccn1)c1ccc(S(=O)(=O)NCc2ccco2)cc1 | -3% | -83* | . | 5%
SMILES | ALOX12 inhib | PNC assembly inh | IMPase cell inh | IMPase Li inh
CCCCc1c2ccccc2nc2[nH]c3ccccc3c12 | -3% | . | . | -18%
Cc1cc2nc(CCN(Cc3cccnc3)C(=S)Nc3ccccc3)[nH]c2cc1C | -2% | -86* | -3[1.84 µM] | ?
COc1ccc2ccc(=O)oc2c1CC=C(C)C | 0% | 43 | . | 7%
O=c1cc(N2CCc3ccccc32)[nH]c(=O)n1-c1ccccc1Cl | . | . | . | -4%
CCCn1ncc(CN2CCN(Cc3ccsc3)C(CCO)C2)c1C (stereo unspecified) | . | . | . | 7%
Cc1ccc(N2C(S)=C(C#N)C(=O)NC2c2cccs2)cc1 (stereo unspecified) | ? | -114* | . | 0%
CC(C)c1cc(NC(=O)CSc2nnc(-c3ccccc3F)n2C)on1 | -3% | -100* | 3 | 3%[38.3 µM]
CC(C)OC(=O)c1ccc(NC(=O)c2cncc(Br)c2)cc1 | . | . | . | 10%
CCCS(=O)(=O)O | 4%[11.4 µM] | . | . | -3%
CCc1ccc(N2C(=O)CN(Cc3cc(OC)c(OC)c(OC)c3)C2=S)cc1 | 0% | -81* | . | 1%
CCOc1ccccc1N(CC(=O)N1CCCCCC1)S(C)(=O)=O | 1% | -23 | 2 | 18%[38.3 µM]
